Potency data for eight compounds are collected here from PubChem BioAssay (Tox21).

Unmarked numbers belong to inactive results. Results filed as inconclusive are left out. Activity calls are given as the source filed them. Unless noted, the call rests on the fitted dose curve.

A short description of assay [1]: Nuclear factor erythroid 2-related factor 2/antioxidant responsive element (Nrf2/ARE) small molecule agonists: qHTS cell viability counter screen in human keratinocytes (AID 1919968; active means well fitted curve in the direction sought with a large enough effect in the repeat runs; an effect the other way counts as inactive or inconclusive; further: nearly all actives have a fitted effect of over 55% in size; further: potency means the concentration at half of the fitted maximal effect). A digest of the protocol: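 After a 5 h attachment period, ARE-reporter keratinocytes were dosed with compounds in DMSO and then cultured 23 h at 37 C. Cell viability came from CellTiter-Fluor signal read after a further 1 h.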
(In general: In qHTS, concentration-response curves come from the screen itself.)

The target in assay [2] is Gonadotropin-releasing hormone receptor (Homo sapiens) (UniProt P30968). The assay is described as follows: Human gonadotropin-releasing hormone receptor (GnRHR) small molecule agonists, calcium flux assay in GnRHR-HEK293 cells (AID 1920063). Further: nearly all actives have a fitted effect of over 35% in size. A digest of the protocol: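 We seeded human GnRHR-expressing HEK293 cells for 18 hours, loaded them with calcium dye for an hour at 37 C, added test compounds, and recorded fluorescence intensity kinetically for three minutes.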

Assay [3] deals with KiSS-1 receptor (Homo sapiens) (UniProt Q969F8). The assay is described as follows: Human kisspeptin (KISS1R) small molecule agonists, calcium flux assay in KISS1R-HEK293 cells (AID 1920064; active means well fitted curve in the direction sought with a large enough effect in the repeat runs; an effect the other way counts as inactive or inconclusive). A digest of the protocol:
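Kinetic calcium assay, 1 s sampling over 3 min at Ex/Em 480/540, in HEK293 cells engineered with human KISS1R; compounds delivered in DMSO after 1 h dye loading.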
(Calcium flux is commonly read through the fluorescence of an indicator in the cells.)

Assay [4] in a line: G protein-coupled receptor (GPCR) small molecule agonists, calcium flux assay: HEK293 wild type cell line counter screen (AID 1920065). The method, boiled down:
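Calcium-sensitive dye, loaded 1 h at 37 C into cells cultured 18 h, reports compound-evoked calcium release as fluorescence (Ex/Em 480/540), measured over 3 min. Agonist mode; 15-point titrations, triplicate.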

A short description of assay [5]: p53 small molecule agonists, cell-based qHTS assay with human liver microsomes (AID 1963577). A digest of the protocol:
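Cells carrying a p53-responsive bla reporter were rested 5 h (37 C, 5% CO2) before compound transfer. Human liver microsomes plus NADPH, 0.5 mg/mL final apiece, supplied metabolism during the 16 h 37 C exposure.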

Assay [6] is described as follows: p53 small molecule agonists, cell-based qHTS assay with rat liver microsomes (AID 1963578). A digest of the protocol:
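Fluorescence from a beta-lactamase reporter under a p53 response element was measured after cells had been incubated 16 h at 37 C with test compound and rat liver microsomes plus NADPH (0.5 mg/mL final each).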

The nature of assay [7]: p53 small molecule agonists, cell-based qHTS assay with rat liver microsomes: qHTS cell viability counter screen (AID 1963580). Further: nearly all actives have a fitted effect of over 45% in size. A digest of the protocol:
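p53RE-bla HCT-116 cells were exposed 16 h at 37 C to compounds with rat liver microsomes (0.5 mg/mL) and NADPH (0.5 mg/mL). Viability was measured in the same wells as ATP content by CellTiter-Glo luminescence.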

Assay [8] can be described thus: p53 small molecule agonists, cell-based qHTS assay: qHTS cell viability counter screen (AID 1963581). Further: nearly all actives have a fitted effect of over 45% in size. The method, boiled down:
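Following 5 h attachment, HCT-116 p53RE-bla cells took up compound for 16 h at 37 C; the reporter was read with B/G FRET substrate (2 h RT), and viability then via CellTiter-Glo ATP luminescence.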

Assay [9] is described as follows: p53 small molecule agonists, cell-based qHTS assay (AID 1963582; active means well fitted activation curve with a large enough effect in the signal ratio in the repeat runs, not every such curve was filed as active; the % refers to the signal ratio). The method, boiled down: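 In this cell-based concentration-response screen, a p53 response element drives beta-lactamase; cells received DMSO-borne compounds after 5 h culture and were incubated a further 16 h before FRET substrate development.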
Assay [10] deals with 5-hydroxytryptamine receptor 2A (Homo sapiens) (UniProt P28223). As to the kind of experiment: 5-hydroxytryptamine receptor 2A (HTR2A) small molecule antagonists, cell-based qHTS assay (AID 1963586). Further: nearly all actives have a fitted effect of over 45% in size. The method, boiled down:
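Antagonist-mode intracellular calcium assay: DOI (4 nM) added after 5 min compound pre-incubation at room temperature to dye-loaded HTR2A-CHO cells. Fluorescence followed for 3 min, sampled every second.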

The target is the same in assay [11]. The assay is described as follows: 5-hydroxytryptamine receptor 2A (HTR2A) small molecule agonists, cell-based qHTS assay (AID 1963587). Further: nearly all actives have a fitted effect of over 30% in size. The method, boiled down:
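CHO cells stably expressing human HTR2A, plated 18 h, loaded with calcium dye 1 h at 37 C. Agonist mode: compounds added and intracellular calcium fluorescence recorded kinetically for 2 min at 1 sec intervals.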

Assay [12] deals with Muscarinic acetylcholine receptor M1 (Homo sapiens) (UniProt P11229). The assay is described as follows: Cholinergic receptor muscarinic 1 (CHRM1) small molecule antagonists, cell-based qHTS assay (AID 1963588). Further: nearly all actives have a fitted effect of over 40% in size. The method, boiled down: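 CHRM1-CHO calcium-flux assay, antagonist mode. Cells were seeded 18 h, dye-loaded 1 h at 37 C and given compound for 5 min at RT, then acetylcholine was added at 50nM. FDSS fluorescence was read 3 min; 15 concentrations, three runs.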

Assay [13] shares this target. The assay is described as follows: Cholinergic receptor muscarinic 1 (CHRM1) small molecule agonists, cell-based qHTS assay (AID 1963589). Further: nearly all actives have a fitted effect of over 35% in size. A digest of the protocol: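 Measures agonist-induced intracellular calcium rise. Stable human CHRM1 CHO line, 1 h dye load at 37 C, compounds from DMSO, kinetic fluorescence read.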
A short description of assay [14]: cAMP Responsive Elements (CRE) small molecule agonists, cell-based qHTS assay (AID 1963590). The method, boiled down:
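A CRE-responsive beta-lactamase reporter in HEK 293T cells was used. Treatment ran 3 h at 37 C; detection used LiveBLAzer B/G FRET substrate for 2 h at room temperature.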

Assay [15] deals with Beta-2 adrenergic receptor (Homo sapiens) (UniProt P07550). The assay is described as follows: Adrenergic beta2 receptor (ADRB2) small molecule antagonists, cell-based qHTS assay (AID 1963592). Further: series mostly up to about 92 µM; nearly all actives have a fitted effect of over 50% in size. A digest of the protocol:
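Cells (CHO, stable ADRB2 overexpression) incubated 18-20hr at 37C; compounds added from DMSO; agonist mix (1nM isoproterenol, 100uM IBMX, 25uM Ro-20-1724) added; 0.5hr RT; d2-cAMP and anti-cAMP-cryptate added; 1hr RT; 665/615 nm read.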

The target of assay [16] is D(2) dopamine receptor (Homo sapiens) (UniProt P14416). As to the kind of experiment: Dopamine D2 receptor (DRD2) small molecule agonists, cell-based qHTS assay (AID 1963594). Further: nearly all actives have a fitted effect of over 35% in size. A digest of the protocol: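 HEK293 cells stably expressing human DRD2, pre-treated with PDE inhibitor Ro20-1724 (0.1 mM final) and compound 10 min at room temperature, then stimulated with NKH477 (200nM […]) for 30 min. cAMP read by HTRF (665/620 nm).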

For assay [17] the target is unchanged. The assay is described as follows: Dopamine D2 receptor (DRD2) small molecule antagonists, cell-based qHTS assay (AID 1963595; active means well fitted inhibition curve with a large enough effect in the signal ratio in the repeat runs, with a control signal flat; the % refers to the signal ratio). The method, boiled down:
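Stable D2 receptor HEK293 line, 24 h after seeding. Compound preincubated 10 min, then quinpirole (12 nM) with forskolin analogue NKH477 (200 nM), 30 min, room temperature. Detection by time-resolved FRET of cAMP.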

A short description of assay [18]: p53 small molecule agonists, cell-based qHTS assay with human liver microsomes: qHTS cell viability counter screen (AID 1963579). Further: nearly all actives have a fitted effect of over 45% in size. A digest of the protocol:
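Seed p53RE-bla cells at 4,000 per well; incubate 5 h at 37 C; add compound, human liver microsomes and NADPH; incubate 16 h at 37 C; add CellTiter-Glo; after 30 min at room temperature, read luminescence.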

The nature of assay [19]: cAMP Responsive Elements (CRE) small molecule antagonists, cell-based qHTS assay (AID 1963591; active means well fitted inhibition curve with a large enough effect in the signal ratio in the repeat runs, not every such curve was filed as active; the % refers to the signal ratio). A digest of the protocol:
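HEK293T cells carrying a CRE-driven beta-lactamase reporter receive compound and NKH477 (0.25 uM final) for 3 h. Fluorescence from LiveBLAzer B/G FRET substrate is read after 2 h at room temperature.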

Assay [20] concerns the target Beta-2 adrenergic receptor (Homo sapiens) (UniProt P07550). As to the kind of experiment: Adrenergic beta2 receptor (ADRB2) small molecule agonists, cell-based qHTS assay (AID 1963593).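 Further: CHO cells stably overexpressing human ADRB2.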 A digest of the protocol: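 CHO cells stably over-expressing ADRB2 were plated overnight at 37C, then dosed with compounds plus a stimulation mix containing 100uM IBMX and 25uM Ro-20-1724 for 0.5hr at room temperature. cAMP was measured by HTRF competition, 1hr.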

Chain of Muscarinic acetylcholine receptor M1 (Homo sapiens) (P11229 whole entry, looked up): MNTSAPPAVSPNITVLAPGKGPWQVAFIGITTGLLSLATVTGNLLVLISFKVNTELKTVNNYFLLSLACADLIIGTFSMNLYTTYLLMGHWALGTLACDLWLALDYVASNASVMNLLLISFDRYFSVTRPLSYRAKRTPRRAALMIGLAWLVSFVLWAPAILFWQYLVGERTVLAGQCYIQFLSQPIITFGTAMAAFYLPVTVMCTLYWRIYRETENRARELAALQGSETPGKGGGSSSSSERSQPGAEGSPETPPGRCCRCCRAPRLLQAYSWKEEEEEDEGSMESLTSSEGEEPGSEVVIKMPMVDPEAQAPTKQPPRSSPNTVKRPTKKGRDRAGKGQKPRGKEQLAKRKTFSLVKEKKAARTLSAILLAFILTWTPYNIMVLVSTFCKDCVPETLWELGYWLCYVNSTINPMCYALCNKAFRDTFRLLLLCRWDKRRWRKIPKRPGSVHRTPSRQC
Chain of D(2) dopamine receptor (Homo sapiens) (P14416 whole entry, looked up): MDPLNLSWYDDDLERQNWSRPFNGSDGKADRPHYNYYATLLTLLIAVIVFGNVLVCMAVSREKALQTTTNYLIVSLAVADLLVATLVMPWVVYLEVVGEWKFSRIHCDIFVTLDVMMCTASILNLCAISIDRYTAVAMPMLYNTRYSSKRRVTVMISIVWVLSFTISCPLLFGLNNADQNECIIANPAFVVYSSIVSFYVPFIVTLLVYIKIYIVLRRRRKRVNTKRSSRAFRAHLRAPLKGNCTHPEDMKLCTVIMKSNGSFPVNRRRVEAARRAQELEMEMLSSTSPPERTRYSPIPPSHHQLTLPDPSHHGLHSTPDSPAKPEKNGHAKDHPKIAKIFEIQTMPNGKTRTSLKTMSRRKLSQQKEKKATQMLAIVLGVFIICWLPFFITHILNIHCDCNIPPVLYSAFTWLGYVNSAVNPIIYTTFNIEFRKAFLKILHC
Chain of KiSS-1 receptor (Homo sapiens) (Q969F8 whole entry, looked up): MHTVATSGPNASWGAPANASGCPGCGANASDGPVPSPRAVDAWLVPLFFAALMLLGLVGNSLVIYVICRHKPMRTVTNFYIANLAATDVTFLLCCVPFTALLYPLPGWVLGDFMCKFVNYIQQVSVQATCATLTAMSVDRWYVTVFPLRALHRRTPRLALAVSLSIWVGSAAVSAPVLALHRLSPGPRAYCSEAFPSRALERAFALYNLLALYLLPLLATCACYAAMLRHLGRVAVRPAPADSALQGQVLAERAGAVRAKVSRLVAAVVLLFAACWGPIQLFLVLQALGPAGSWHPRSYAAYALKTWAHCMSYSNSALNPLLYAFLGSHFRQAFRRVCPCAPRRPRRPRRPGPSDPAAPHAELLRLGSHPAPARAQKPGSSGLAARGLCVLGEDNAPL
Chain of Beta-2 adrenergic receptor (Homo sapiens) (P07550 whole entry, looked up): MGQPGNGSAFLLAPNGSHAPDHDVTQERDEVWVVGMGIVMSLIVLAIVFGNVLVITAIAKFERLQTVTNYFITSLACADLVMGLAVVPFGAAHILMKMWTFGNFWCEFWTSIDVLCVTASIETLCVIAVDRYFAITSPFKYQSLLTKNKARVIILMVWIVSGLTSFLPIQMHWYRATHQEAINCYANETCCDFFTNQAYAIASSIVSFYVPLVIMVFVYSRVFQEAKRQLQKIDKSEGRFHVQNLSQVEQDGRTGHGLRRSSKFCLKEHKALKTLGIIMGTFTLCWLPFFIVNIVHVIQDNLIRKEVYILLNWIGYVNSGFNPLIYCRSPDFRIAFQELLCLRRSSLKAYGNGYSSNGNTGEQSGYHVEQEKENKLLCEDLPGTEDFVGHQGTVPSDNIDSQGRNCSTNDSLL
Chain of Gonadotropin-releasing hormone receptor (Homo sapiens) (P30968 whole entry, looked up): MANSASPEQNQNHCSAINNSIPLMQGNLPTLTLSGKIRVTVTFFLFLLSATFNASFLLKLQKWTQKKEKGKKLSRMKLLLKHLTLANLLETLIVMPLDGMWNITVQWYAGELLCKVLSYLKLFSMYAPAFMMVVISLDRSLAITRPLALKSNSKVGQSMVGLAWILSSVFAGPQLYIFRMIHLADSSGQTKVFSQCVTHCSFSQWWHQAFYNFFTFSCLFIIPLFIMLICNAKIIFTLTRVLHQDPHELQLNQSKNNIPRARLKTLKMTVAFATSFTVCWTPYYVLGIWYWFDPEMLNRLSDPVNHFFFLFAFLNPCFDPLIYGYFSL
Chain of 5-hydroxytryptamine receptor 2A (Homo sapiens) (P28223 whole entry, looked up): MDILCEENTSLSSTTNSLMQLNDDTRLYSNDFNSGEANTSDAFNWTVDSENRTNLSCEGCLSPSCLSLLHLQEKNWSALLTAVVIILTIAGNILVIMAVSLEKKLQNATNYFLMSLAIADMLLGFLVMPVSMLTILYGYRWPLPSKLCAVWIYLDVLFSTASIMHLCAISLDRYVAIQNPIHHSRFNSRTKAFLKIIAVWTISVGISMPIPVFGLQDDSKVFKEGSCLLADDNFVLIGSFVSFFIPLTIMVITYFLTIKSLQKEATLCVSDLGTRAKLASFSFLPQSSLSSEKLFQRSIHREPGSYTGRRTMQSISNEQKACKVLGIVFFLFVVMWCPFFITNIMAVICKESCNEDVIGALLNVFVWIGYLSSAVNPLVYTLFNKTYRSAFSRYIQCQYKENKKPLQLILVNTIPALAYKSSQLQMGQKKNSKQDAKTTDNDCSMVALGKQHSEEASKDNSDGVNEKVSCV

In the case of `O=C1NC(=O)C2CC=CCC12` (stereo not drawn), the Potency result in [1], in assay [2], in assay [3], in assay [4], in assay [5] and in assay [6] was “inactive” throughout. Besides, the Potency entry in assay [7], in [8], in assay [9], in assay [10], in [11] and in [12] was “inactive” throughout. Besides, the Potency entry in assay [13], in [14], in assay [15], in assay [16] and in assay [17] was “inactive” each time.
As for `CCOC(=O)CC(O)(CC(=O)OCC)C(=O)OCC`, the Potency entry in [1], in assay [2], in assay [3], in assay [4], in assay [5] and in assay [18] was “inactive” in each case. Further, the Potency entry in assay [7], in assay [8], in assay [9], in assay [10], in [11] and in assay [13] was “inactive” in each case. The Potency entry in assay [19], in assay [15], in assay [20], in assay [16] and in assay [17] was “inactive” each time.
For `OC[C@H]1O[C@@H](OCCc2ccc(O)cc2)[C@H](O)[C@@H](O)[C@@H]1O`, the Potency result in [1], in [2], in assay [3], in assay [4], in assay [5] and in [6] was “inactive” throughout. In addition, the Potency result in assay [7], in assay [8], in assay [9], in assay [10], in assay [12] and in assay [13] was “inactive” in each case. Moreover, the Potency result in assay [19], in [20] and in assay [17] was “inactive” each time.
For `CC(C(=O)O)c1ccc(C(=O)c2cccs2)cc1` (stereo not drawn), the Potency result in [1], in assay [2], in [3], in [4], in [5] and in assay [18] was “inactive” each time. Also, the Potency result in assay [7], in [8], in [9], in assay [11], in [12] and in assay [13] was “inactive” in each case. For the same compound, in assay [17], the Potency entry was “inactive”.
Take `CCCCNc1cc(C(=O)O)cc(S(N)(=O)=O)c1Oc1ccccc1`: the Potency result in [1], in assay [2], in assay [3], in [4], in [5] and in [6] was “inactive” each time. The Potency entry in assay [7], in assay [8], in assay [9], in [11], in assay [13] and in assay [14] was “inactive” throughout. In addition, the Potency result in assay [19], in assay [15], in assay [16] and in assay [17] was “inactive” in each case.
As for `[Cl][Au]([Cl])[Cl]`, in assay [1], the Potency was 3.06 µM (active). Also, the Potency entry in [2], in [3], in assay [4], in assay [5], in [6] and in assay [10] was “inactive” in each case. In addition, the Potency entry in assay [11], in [12], in assay [13], in assay [15], in [20] and in assay [16] was “inactive” throughout. Further, the Potency result in assay [17] is “inactive”.
Consider `C=CCCCCCC`, for which the Potency result in assay [1], in assay [2], in [3], in [4], in assay [5] and in assay [6] was “inactive” each time. In addition, the Potency entry in assay [7], in [8], in [9], in [10], in [11] and in [13] was “inactive” each time. In addition, the Potency result in assay [14], in assay [19], in assay [15], in assay [20], in assay [16] and in assay [17] was “inactive” in each case.
Take `CCCCOC(=O)CC#N`: the Potency entry in assay [1], in [2], in assay [3], in assay [4], in assay [5] and in assay [6] was “inactive” throughout. Also, the Potency entry in assay [7], in assay [8], in assay [9], in assay [10], in [11] and in assay [12] was “inactive” throughout. For the same compound, the Potency result in assay [13], in [14], in assay [15], in [20], in assay [16] and in assay [17] was “inactive” throughout.
